{"source": "the supplement of paper PMC3334620", "note": "Over roughly 33,000 sequences, “E-score (-0.5 to 0.5)” has its median near -0.056; the highest 2% begin near 0.38. The sample holds the highest values, similar sequences and a random draw of the others, so the mix is not that of the screen.", "data": [{"target": "Stb4 (UniProt P50104)", "sequence (P50104 whole entry, the tested form may be a part)": "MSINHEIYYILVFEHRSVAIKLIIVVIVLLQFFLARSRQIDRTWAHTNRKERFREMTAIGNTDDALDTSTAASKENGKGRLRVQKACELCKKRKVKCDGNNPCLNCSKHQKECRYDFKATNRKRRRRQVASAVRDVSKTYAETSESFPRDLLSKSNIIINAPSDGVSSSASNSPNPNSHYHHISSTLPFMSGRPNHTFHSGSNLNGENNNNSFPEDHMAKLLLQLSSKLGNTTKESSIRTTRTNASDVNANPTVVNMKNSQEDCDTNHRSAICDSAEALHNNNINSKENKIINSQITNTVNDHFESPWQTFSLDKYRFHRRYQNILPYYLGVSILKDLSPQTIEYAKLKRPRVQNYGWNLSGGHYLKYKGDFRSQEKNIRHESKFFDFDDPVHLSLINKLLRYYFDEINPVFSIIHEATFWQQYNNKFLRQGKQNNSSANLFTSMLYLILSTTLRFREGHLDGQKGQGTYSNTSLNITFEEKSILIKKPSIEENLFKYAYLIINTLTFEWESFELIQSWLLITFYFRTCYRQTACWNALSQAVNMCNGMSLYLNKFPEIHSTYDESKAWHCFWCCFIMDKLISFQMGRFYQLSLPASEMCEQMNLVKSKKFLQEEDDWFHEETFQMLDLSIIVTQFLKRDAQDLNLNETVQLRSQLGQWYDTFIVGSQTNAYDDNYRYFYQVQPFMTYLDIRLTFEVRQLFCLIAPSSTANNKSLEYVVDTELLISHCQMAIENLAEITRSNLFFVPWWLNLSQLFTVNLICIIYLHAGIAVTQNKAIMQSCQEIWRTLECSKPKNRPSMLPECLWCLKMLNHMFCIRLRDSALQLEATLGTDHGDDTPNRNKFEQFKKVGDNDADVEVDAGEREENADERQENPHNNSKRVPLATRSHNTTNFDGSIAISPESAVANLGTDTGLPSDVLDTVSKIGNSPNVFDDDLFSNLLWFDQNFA", "experiment": "PBM E-score (8-mer binding enrichment) (E-score (-0.5 to 0.5)); higher = stronger / more preferred TF binding", "settings": "protein concentration: 200 nM; construct: GST-DNA-binding domain", "protocol": "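Universal 'all 10-mer' protein binding microarrays (Agilent AMADID 015681) probed with GST-tagged S. cerevisiae TFs (full-length or DBD) made by in vitro transcription/translation (PURExpress), about 100-200 nM. Bound TF was detected with fluorescent anti-GST. Each ungapped 8-mer (which stands for itself and its reverse complement) is scored by the PBM enrichment score (E-score), a modified Wilcoxon-Mann-Whitney statistic from -0.5 to +0.5, computed with the Universal PBM Analysis Suite. Scale: above 0.35 generally sequence-specific binding.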", "values": [{"sequence": "ATGGCTAA", "PBM E-score": -0.0251}, {"sequence": "AGATACAC", "PBM E-score": -0.107}, {"sequence": "GATCCCAA", "PBM E-score": -0.0342}, {"sequence": "GTTCCGAA", "PBM E-score": 0.479}, {"sequence": "AACGGACA", "PBM E-score": 0.0833}, {"sequence": "CGAGCCGA", "PBM E-score": 0.399}, {"sequence": "GTCCCCGA", "PBM E-score": 0.288}, {"sequence": "GAGTCCCC", "PBM E-score": -0.0682}, {"sequence": "AGGGAATA", "PBM E-score": 0.0561}, {"sequence": "ATTAGCAC", "PBM E-score": 0.00903}, {"sequence": "CCGAGGAC", "PBM E-score": 0.371}, {"sequence": "CTATCGGC", "PBM E-score": 0.26}, {"sequence": "CGTTCCGC", "PBM E-score": 0.412}, {"sequence": "CGCGGAAC", "PBM E-score": 0.395}, {"sequence": "AACATCGT", "PBM E-score": -0.0992}, {"sequence": "CGCCTCCC", "PBM E-score": -0.0433}, {"sequence": "ATATCCCG", "PBM E-score": 0.306}, {"sequence": "ACTACTTG", "PBM E-score": -0.195}, {"sequence": "ACTGAATG", "PBM E-score": 0.0782}, {"sequence": "ATCGGATG", "PBM E-score": 0.451}, {"sequence": "CGGAAAAG", "PBM E-score": 0.373}, {"sequence": "AGAGGATG", "PBM E-score": -0.0042}, {"sequence": "GGCCGGAA", "PBM E-score": 0.371}, {"sequence": "GGGTCTAA", "PBM E-score": -0.0158}, {"sequence": "ACCCGACT", "PBM E-score": 0.33}, {"sequence": "CCCGAAAG", "PBM E-score": 0.393}, {"sequence": "ACCATCCC", "PBM E-score": 0.0842}, {"sequence": "ACCGGAGC", "PBM E-score": 0.244}, {"sequence": "ATCCGGGG", "PBM E-score": 0.398}, {"sequence": "CACGAGAA", "PBM E-score": -0.167}, {"sequence": "CCCTTTTA", "PBM E-score": -0.172}, {"sequence": "AGCGGATC", "PBM E-score": 0.255}, {"sequence": "ATCGGGGA", "PBM E-score": 0.243}, {"sequence": "ACCCCGTC", "PBM E-score": 0.167}, {"sequence": "AGACTGAG", "PBM E-score": -0.107}, {"sequence": "AGCACAAC", "PBM E-score": 0.0479}, {"sequence": "GAGCCGGA", "PBM E-score": 0.348}, {"sequence": "AGTTTCGA", "PBM E-score": -0.131}, {"sequence": "CGTTTATA", "PBM E-score": -0.0024}, {"sequence": "ATCCTCGC", "PBM E-score": -0.0124}, {"sequence": "CACGGCAG", "PBM E-score": 0.137}, {"sequence": "AAGCCGGA", "PBM E-score": 0.355}, {"sequence": "AACATCCC", "PBM E-score": 0.232}, {"sequence": "CTCCGGAC", "PBM E-score": 0.285}, {"sequence": "GCCGAGGA", "PBM E-score": 0.4}, {"sequence": "GTCAAAAC", "PBM E-score": -0.0364}, {"sequence": "CTTTCCGC", "PBM E-score": 0.324}, {"sequence": "CCGGGCCA", "PBM E-score": 0.18}, {"sequence": "AAGGACTC", "PBM E-score": 0.127}, {"sequence": "CCCGGAGG", "PBM E-score": 0.206}, {"sequence": "ATAGGATA", "PBM E-score": -0.00309}, {"sequence": "AGGAACGC", "PBM E-score": -0.097}, {"sequence": "CCTATCCC", "PBM E-score": 0.176}, {"sequence": "CGGGTATA", "PBM E-score": 0.418}, {"sequence": "AGTCTCGA", "PBM E-score": -0.0187}, {"sequence": "CGCGGATA", "PBM E-score": 0.4}, {"sequence": "CAAAATGC", "PBM E-score": -0.121}, {"sequence": "AGGTTCCG", "PBM E-score": 0.383}, {"sequence": "AATCCGGA", "PBM E-score": 0.363}, {"sequence": "ATGACGGA", "PBM E-score": 0.217}, {"sequence": "TTCCGGAA", "PBM E-score": 0.46}, {"sequence": "CACTCGTA", "PBM E-score": -0.292}, {"sequence": "TCGGCAGA", "PBM E-score": 0.41}, {"sequence": "CGGTAGGA", "PBM E-score": 0.136}, {"sequence": "AACTTCCT", "PBM E-score": -0.0245}, {"sequence": "AGTTTCCA", "PBM E-score": -0.103}, {"sequence": "ACCCGACG", "PBM E-score": 0.425}, {"sequence": "ACGAGCTC", "PBM E-score": 0.0375}, {"sequence": "ATTGACGA", "PBM E-score": -0.138}, {"sequence": "CACCGAAG", "PBM E-score": 0.228}, {"sequence": "CCCGAAAC", "PBM E-score": 0.339}, {"sequence": "AATTAAAT", "PBM E-score": -0.0575}, {"sequence": "GGGGTATA", "PBM E-score": 0.06}, {"sequence": "ATCCGGTG", "PBM E-score": 0.397}, {"sequence": "ACCGGAAG", "PBM E-score": 0.388}, {"sequence": "ACTCTATC", "PBM E-score": -0.0391}, {"sequence": "AAGCCGAC", "PBM E-score": 0.26}, {"sequence": "GAGATCTA", "PBM E-score": -0.103}, {"sequence": "AACCCGAT", "PBM E-score": 0.285}, {"sequence": "AGGGCTGC", "PBM E-score": -0.134}, {"sequence": "TGACCCAA", "PBM E-score": -0.235}, {"sequence": "AACTCGGG", "PBM E-score": 0.383}, {"sequence": "AATGACGC", "PBM E-score": -0.238}, {"sequence": "CCTCCCCA", "PBM E-score": -0.0256}, {"sequence": "GCGATCTA", "PBM E-score": -0.0238}, {"sequence": "GATCCGCA", "PBM E-score": 0.316}, {"sequence": "AGCGGAAC", "PBM E-score": 0.316}, {"sequence": "CCCCCCTA", "PBM E-score": -0.178}, {"sequence": "CACTGTGA", "PBM E-score": -0.018}, {"sequence": "AGCCTAGG", "PBM E-score": -0.0301}, {"sequence": "GATTGCGC", "PBM E-score": -0.00733}, {"sequence": "CCATTCCG", "PBM E-score": 0.35}, {"sequence": "GATAAGCA", "PBM E-score": 0.136}, {"sequence": "ATGTCGGA", "PBM E-score": 0.389}, {"sequence": "ACGCAAAT", "PBM E-score": -0.00753}, {"sequence": "GCTTCCTA", "PBM E-score": -0.0701}, {"sequence": "ATTTCGGG", "PBM E-score": 0.39}, {"sequence": "ATTAGCCG", "PBM E-score": 0.4}, {"sequence": "CACCCGAA", "PBM E-score": 0.436}, {"sequence": "TCGAAGAA", "PBM E-score": -0.122}, {"sequence": "CGGTGCTA", "PBM E-score": 0.103}, {"sequence": "ACCTGGTG", "PBM E-score": -0.0216}, {"sequence": "CACTCGGC", "PBM E-score": 0.402}, {"sequence": "CCTCGGAC", "PBM E-score": 0.321}, {"sequence": "ACAGCTTC", "PBM E-score": 0.0141}, {"sequence": "ATGCCGAA", "PBM E-score": 0.433}, {"sequence": "GAATGGTC", "PBM E-score": 0.0599}, {"sequence": "GCGTCGTA", "PBM E-score": 0.0854}, {"sequence": "GCGCTGAC", "PBM E-score": -0.0933}, {"sequence": "ATGCGAGA", "PBM E-score": -0.117}, {"sequence": "AGCCGGAC", "PBM E-score": 0.239}, {"sequence": "AACCGATC", "PBM E-score": 0.253}, {"sequence": "ACCGAGAC", "PBM E-score": 0.357}, {"sequence": "CATCGGAC", "PBM E-score": 0.259}, {"sequence": "AAACCCGC", "PBM E-score": 0.246}, {"sequence": "CCGAGCGG", "PBM E-score": 0.431}, {"sequence": "CGTTACTA", "PBM E-score": -0.124}, {"sequence": "ACTTTCCC", "PBM E-score": 0.121}, {"sequence": "ACAGCCGG", "PBM E-score": 0.35}, {"sequence": "AGTCGGAC", "PBM E-score": 0.176}, {"sequence": "CGCCACGC", "PBM E-score": -0.108}, {"sequence": "AGGGCCAT", "PBM E-score": -0.253}, {"sequence": "AGGGATGG", "PBM E-score": -0.174}, {"sequence": "TTCCAGAA", "PBM E-score": -0.0529}, {"sequence": "CCGGATCC", "PBM E-score": 0.395}, {"sequence": "CGCTCGGA", "PBM E-score": 0.463}, {"sequence": "CCCGAGTC", "PBM E-score": 0.395}, {"sequence": "ACTCCGTA", "PBM E-score": 0.0548}, {"sequence": "ATTTCCAA", "PBM E-score": 0.0026}, {"sequence": "TAGTAACA", "PBM E-score": -0.0586}, {"sequence": "ACTTTCCG", "PBM E-score": 0.383}, {"sequence": "ACCGAGGA", "PBM E-score": 0.323}, {"sequence": "ATATCTGA", "PBM E-score": -0.0996}, {"sequence": "TCACGGAA", "PBM E-score": 0.389}, {"sequence": "CAATGCCA", "PBM E-score": -0.241}, {"sequence": "TTCTACAA", "PBM E-score": -0.129}, {"sequence": "AGAGATTC", "PBM E-score": -0.00647}, {"sequence": "CACTTGAG", "PBM E-score": -0.265}, {"sequence": "CGACTCAC", "PBM E-score": 0.0516}, {"sequence": "CGAACGGA", "PBM E-score": 0.327}, {"sequence": "ATGATTCG", "PBM E-score": 0.0336}, {"sequence": "CTCCTCGA", "PBM E-score": -0.284}, {"sequence": "CTACCCAA", "PBM E-score": -0.209}, {"sequence": "CCGGATGC", "PBM E-score": 0.396}, {"sequence": "TCGGGTCA", "PBM E-score": 0.427}, {"sequence": "GGAGCCCA", "PBM E-score": -0.203}, {"sequence": "CGGGCTGA", "PBM E-score": 0.0911}, {"sequence": "AGCGCTCA", "PBM E-score": -0.191}, {"sequence": "CACCGAGG", "PBM E-score": 0.308}, {"sequence": "TGGAATAA", "PBM E-score": 0.072}, {"sequence": "GGACTTCA", "PBM E-score": -0.0404}, {"sequence": "GACGGAAA", "PBM E-score": 0.36}, {"sequence": "ATCTTCGC", "PBM E-score": 0.016}, {"sequence": "CGGAACAG", "PBM E-score": 0.427}, {"sequence": "ACGAAATA", "PBM E-score": -0.111}, {"sequence": "GGCGTCAC", "PBM E-score": -0.0997}, {"sequence": "TGAGAGCA", "PBM E-score": -0.178}, {"sequence": "GTGCGGAA", "PBM E-score": 0.289}, {"sequence": "CCTCGGGC", "PBM E-score": 0.288}, {"sequence": "GCTCCAAC", "PBM E-score": -0.111}, {"sequence": "CTCGGAAA", "PBM E-score": 0.479}, {"sequence": "CGCGAAGA", "PBM E-score": 0.112}, {"sequence": "ATTAGCCC", "PBM E-score": -0.0135}, {"sequence": "GTGGTGAA", "PBM E-score": 0.0732}, {"sequence": "ATCCGATA", "PBM E-score": 0.448}, {"sequence": "GCCTGCAA", "PBM E-score": -0.18}, {"sequence": "ATTGGATC", "PBM E-score": -0.0271}, {"sequence": "ACTATCGG", "PBM E-score": 0.236}, {"sequence": "AAGCCGAG", "PBM E-score": 0.401}, {"sequence": "ATGTTCGG", "PBM E-score": 0.392}, {"sequence": "CAGCCGAG", "PBM E-score": 0.409}, {"sequence": "GCCGAAGC", "PBM E-score": 0.385}]}]}
